Measurements reported in PubChem BioAssay (NCI).
This is part of a sample that, as a whole, favours compounds with a hit. Of some 83,000 tested, about 20% had one in any assay.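 Each cell line was grown in a 96-well plate and treated with one concentration of compound for 48 hours. Values below 10 were considered active.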 Activity calls are given as the source filed them.

Tests used:
Experiment in all cases: NCI-60 one-dose screen, 48 h (100 = growth as untreated, 0 = no growth, -100 = all killed)
Details in all cases: 10 µM unless noted
[1] = system: DU-145 prostate
[2] = system: K-562 leukemia
[3] = system: MALME-3M melanoma
[4] = system: MDA-MB-231 breast
[5] = system: RXF 393 renal
[6] = system: SF-268 CNS
[7] = system: SF-295 CNS
[8] = system: SF-539 CNS
[9] = system: UACC-257 melanoma
[10] = system: M14 melanoma
[11] = system: HCT-15 colon
[12] = system: HT29 colon
[13] = system: SNB-75 CNS
[14] = system: SNB-19 CNS
[15] = system: U251 CNS
[16] = system: PC-3 prostate
[17] = system: SK-MEL-5 melanoma
[18] = system: UACC-62 melanoma
[19] = system: LOX IMVI melanoma
[20] = system: SK-MEL-28 melanoma

Measured: growth

c1ccc2c(c1)CN(CCCN1CCOCC1)C2
inactive: [1] 107% | [2] 104% | [3] 99.7% | [4] 107% | [5] 117% | [6] 103% | [7] 97.9% | [8] 98.9% | [9] 93.9% | [10] 97% | [11] 102% | [12] 107% | [13] 89.7% | [14] 96.1% | [15] 97.8% | [16] 96.4% | [17] 99.1% | [18] 96.7% | [19] 107% | [20] 105%

CCCOc1ccc(-c2nc(-c3ccc(N)cc3)cs2)cc1
inactive: [1] 133% | [2] 85.3% | [3] 116% | [4] 99% | [5] 99.5% | [6] 133% | [7] 89.3% | [8] 103% | [9] 111% | [10] 111% | [11] 89.9% | [12] 96.7% | [13] 98% | [14] 96.6% | [15] 107% | [16] 94.6% | [17] 100% | [18] 97% | [19] 110% | [20] 132%

CC1Cc2c(Cl)ncnc2N(C)c2ccc(O)cc21 (stereo not given)
active: [17] -78.9%
inactive: [1] 108% | [2] 89.6% | [3] 53.4% | [4] 21.1% | [5] 32.1% | [6] 29.1% | [7] 49.7% | [8] 34.6% | [9] 33.9% | [10] 21.9% | [11] 67.3% | [12] 74.7% | [13] 85% | [14] 44.4% | [15] 36% | [16] 31.4% | [18] 33.8% | [19] 11.9% | [20] 27.8%

Cc1ccc(-c2cn(C/C=C3\C=CN(S(=O)(=O)c4ccccc4)CC3)nn2)cc1
inactive: [1] 118% | [2] 89.5% | [3] 104% | [4] 97.5% | [5] 123% | [6] 99.3% | [7] 99.3% | [8] 100% | [9] 106% | [10] 92.5% | [11] 95.6% | [12] 124% | [13] 82.1% | [14] 93% | [15] 108% | [16] 97.1% | [17] 97% | [18] 64% | [19] 97.8% | [20] 101%

NC(=O)c1c(NC(=O)COC(=O)Cc2ccccc2F)sc2c1CCC2
inactive: [1] 104% | [2] 139% | [3] 109% | [4] 101% | [5] 109% | [6] 99.6% | [7] 129% | [8] 94.9% | [10] 105% | [11] 104% | [12] 117% | [13] 106% | [14] 86.6% | [15] 101% | [16] 100% | [17] 91.1% | [18] 97% | [19] 110% | [20] 97.2%
active: [9] 4.15%

Cc1cc[n+](CCCCCCCCCC[n+]2ccc(C)cc2)cc1
inactive: [1] 93.7% | [2] 79.8% | [3] 113% | [4] 105% | [5] 127% | [6] 93.4% | [7] 73.1% | [8] 99.2% | [9] 106% | [10] 97.7% | [11] 103% | [12] 84.3% | [13] 95.3% | [14] 104% | [15] 105% | [16] 87.6% | [17] 92.8% | [18] 92.6% | [19] 91.4% | [20] 101%

O=C(Nc1ccc(CN2CCOCC2)c(C(F)(F)F)c1)c1nc2ccc3[nH]ncc3c2c2c1CCCC2
inactive: [1] 104% | [2] 82.8% | [3] 106% | [4] 95.9% | [5] 99.7% | [6] 103% | [7] 97.7% | [8] 99.1% | [9] 88.9% | [10] 91.6% | [11] 82.4% | [12] 74.8% | [13] 128% | [14] 98.4% | [15] 92% | [16] 66.2% | [17] 102% | [18] 79.2% | [19] 90.5% | [20] 103%

c1ccc(-c2nnc(-c3c[nH]c4ncccc34)s2)cc1
inactive: [1] 87.4% | [2] 83.9% | [3] 88% | [4] 86.8% | [5] 94.5% | [6] 86.2% | [7] 96.8% | [8] 96.9% | [9] 109% | [10] 97.8% | [11] 83.4% | [12] 106% | [13] 59.6% | [14] 91.7% | [15] 93.2% | [16] 81.6% | [17] 91.6% | [18] 81.2% | [19] 97% | [20] 99.6%

Cc1cc(NN=C(c2ccc(O)cc2)c2ccc(O)cc2)c([N+](=O)[O-])cc1[N+](=O)[O-]
inactive: [1] 81.8% | [2] 99.1% | [3] 100% | [4] 59.6% | [5] 25.7% | [6] 53.9% | [7] 43.6% | [8] 69.5% | [9] 42.5% | [10] 36.8% | [11] 46.3% | [12] 91.5% | [13] 74.3% | [14] 89.3% | [15] 49.4% | [16] 38.4% | [17] 46% | [18] 69.1% | [19] 25.3% | [20] 61.6%

CC1=CC[C@@H]2C(C)(C)[C@@H](O)CC[C@@]2(C)[C@@H]1COc1ccc2ccc(=O)oc2c1
inactive: [1] 68.9% | [2] 36% | [3] 72.3% | [4] 78.7% | [5] 65% | [6] 66.1% | [7] 46.5% | [8] 85.6% | [9] 102% | [10] 76.9% | [11] 29.4% | [12] 70.5% | [13] 62.1% | [14] 81.2% | [15] 67.9% | [16] 30.6% | [17] 28.7% | [18] 22.9% | [19] 52.2% | [20] 91.4%

Cc1ccc(S(=O)(=O)N/N=C2\CC3CCC2(C)C3(C)C)cc1 (stereo not given)
inactive: [1] 105% | [2] 120% | [3] 103% | [4] 89% | [5] 89.4% | [6] 116% | [7] 94% | [8] 102% | [9] 87.8% | [10] 77.9% | [11] 99.7% | [12] 108% | [13] 81.8% | [14] 98.1% | [15] 96.1% | [16] 86.2% | [17] 101% | [18] 77.2% | [19] 92.3% | [20] 102%

CC(=O)O.CC(=O)O.O.[Fe]
inactive: [1] 105% | [2] 139% | [3] 91.5% | [4] 99.2% | [5] 110% | [6] 95.1% | [7] 127% | [8] 103% | [9] 103% | [10] 106% | [11] 111% | [12] 98.7% | [13] 114% | [14] 98.2% | [15] 107% | [16] 93.4% | [17] 107% | [18] 93.7% | [19] 100% | [20] 112%

N#Cc1ccc(-c2ccc(COc3ccc(CC4SC(=O)NC4=O)cc3)cc2)cc1 (stereo not given)
active: [17] -18.3%
inactive: [1] 92.6% | [2] 28.3% | [3] 59.5% | [4] 71.2% | [5] 97.5% | [6] 63.6% | [7] 50.3% | [8] 65.5% | [9] 84.9% | [10] 73.4% | [11] 63.6% | [12] 103% | [13] 67.8% | [14] 63.3% | [15] 63% | [16] 54.4% | [18] 51.4% | [19] 48.5% | [20] 79%

COc1cc(-c2nc(SCCC(C)C)nc(Nc3ccc(S(N)(=O)=O)cc3)c2C#N)cc(OC)c1OC
inactive: [1] 43.1% | [3] 19.1% | [4] 25.1% | [5] 10.1% | [6] 42.4% | [7] 21.8% | [8] 38.6% | [9] 46% | [10] 20.6% | [11] 14% | [13] 47.6% | [14] 54.3% | [15] 31.5% | [17] 37.4% | [18] 45.7% | [20] 59.1%
active: [2] 7.52% | [12] 2.83% | [16] 9.42% | [19] 5.65%

CC(C)(C)c1cc(C(=O)Nc2ccccc2C(=O)NCCN)cc(C(C)(C)C)c1
inactive: [1] 15.8% | [3] 47.7% | [6] 57.5% | [8] 63.4% | [9] 63.2% | [13] 66.5% | [17] 46%
active: [2] -11.2% | [4] -69.4% | [5] -89.3% | [7] -69.4% | [10] -73.9% | [11] -56.7% | [12] -41.3% | [14] -46.1% | [15] -57.3% | [16] 4.8% | [18] -58.3% | [19] -98.5% | [20] -84%
